Test results from PubChem BioAssay (NCI).
This is part of a sample that, as a whole, favours compounds with a hit. Of some 83,000 tested, about 20% had one in any assay.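 Activity criterion: percent growth below 10, measured after cells in 96-well plates were exposed to a single compound concentration for 48 hours.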 Values without a mark were called inactive. Active and inactive are the calls of the source.

What was measured:
Assay in all cases: NCI-60 one-dose screen, 48 h (100 = growth as untreated, 0 = no growth, -100 = all killed)
Details in all cases: 10 µM unless noted
SR leukemia = test system: SR leukemia
RPMI-8226 leukemia = test system: RPMI-8226 leukemia
OVCAR-8 ovarian = test system: OVCAR-8 ovarian
OVCAR-5 ovarian = test system: OVCAR-5 ovarian
OVCAR-4 ovarian = test system: OVCAR-4 ovarian
SK-OV-3 ovarian = test system: SK-OV-3 ovarian
IGROV1 ovarian = test system: IGROV1 ovarian
OVCAR-3 ovarian = test system: OVCAR-3 ovarian
HS 578T breast = test system: HS 578T breast
NCI/ADR-RES ovarian = test system: NCI/ADR-RES ovarian

Row | SMILES | growth (SR leukemia) | growth (RPMI-8226 leukemia) | growth (OVCAR-8 ovarian) | growth (OVCAR-5 ovarian) | growth (OVCAR-4 ovarian) | growth (SK-OV-3 ovarian) | growth (IGROV1 ovarian) | growth (OVCAR-3 ovarian) | growth (HS 578T breast) | growth (NCI/ADR-RES ovarian)
1 | O=C1[C@H]2Cc3c([nH]c4ccccc34)[C@@H](c3c(Cl)cccc3Cl)N2C(=O)CN1C1CCN(CC2CCCCC2)CC1 | -0.0364% (active) | 66.2% | 99.6% | 97.8% | 101% | 109% | 53.2% | 67.9% | 73.5% | 91.8%
2 | COc1cc(/C=C/C(=O)c2ccc(NC(=O)CSc3nnc(-c4ccc(-c5nc6ccc(Cl)cc6[nH]5)cc4)o3)cc2)cc(OC)c1OC | 48.4% | 108% | 98% | 91.3% | 102% | 99% | 88.3% | 84.1% | 90.9% | 84.3%
3 | O=C(O)c1ccc(-n2cc(CNc3cccc(Cl)c3)c(-c3ccc(F)cc3)n2)cc1 | 130% | 89.2% | 96.3% | 112% | 100% | 106% | 102% | 106% | 106% | 97.9%
4 | Brc1ccccc1/C=N/Nc1nc(N/N=C/c2ccccc2Br)nc(N2CCOCC2)n1 | 63.9% | 65% | 96.6% | 111% | 96.2% | 114% | 89.7% | 85.2% | 114% | 91.5%
5 | CCN(CC)c1cn(-c2ccc(S(N)(=O)=O)cc2)nn1 | 97% | 103% | 102% | 105% | 101% | 113% | 113% | 110% | 98.3% | 109%
6 | Cn1ccnc1C(=O)/C=C/C=C/c1ccc(C(=O)Nc2ccc(F)cc2)cc1 | 10.8% | -5.49% (active) | 13.6% | 33.7% | 45.7% | 67.1% | 10.5% | 5.1% (active) | 39.1% | 26.7%
7 | NC/C(=C/F)COc1ccc2nc(NCc3cccnc3)oc2c1 | 101% | 120% | 102% | 113% | 86.6% | 110% | 86.4% | 122% | 99.5% | 111%
8 | NC(N)=Nc1ccc(Oc2cccc(Nc3ccc(Br)c(C(F)(F)F)c3)c2)cn1 | -50.7% (active) | -40% (active) | -60.6% (active) | -56.6% (active) | -75.2% (active) | 32.2% | -74.7% (active) | -94.3% (active) | -15.3% (active) | 55.7%
9 | O=C(Nc1ccc(Br)cc1)Nc1nc2ccc([N+](=O)[O-])cc2s1 | -27.9% (active) | -35% (active) | 8.82% (active) | 19.4% | -10.6% (active) | -5.7% (active) | 21.8% | -5.56% (active) | -3.63% (active) | 3.27% (active)
10 | CCc1nn2c(C)cc(C)nc2c1Cc1ccc(/C=C/CN2CCN(CCOCCOCCN3CCN(C/C=C/c4ccc(Cc5c(CC)nn6c(C)cc(C)nc56)cc4)CC3)CC2)cc1 | -30.9% (active) | -41.9% (active) | 19.1% | 28.2% | 25.9% | 85.2% | 4.6% (active) | -60.4% (active) | -39.4% (active) | 23.2%
11 | C=CC(=O)N1CCC=C(c2cc3c(N[C@H](C)c4ccccc4)ncnc3[nH]2)C1 | 32.9% | 41.8% | 66.4% | 49.8% | 45.4% | -6.72% (active) | 14.5% | 56.2% | 69% | 73.7%
12 | CCCSc1nc(Nc2ccc(/C(C)=N\NC(N)=S)cc2)c(C#N)c(-c2ccccc2)n1 | 57.1% | 67.5% | 56% | 85.5% | 58.7% | 125% | 86.9% | 31.4% | 62.5% | 53.5%
13 | Nc1cc(-c2c[nH]c3ccc(Br)cc23)nc2cc(-c3c[nH]c4ccc(Br)cc34)nn12 | -1.79% (active) | 15.9% | 24.5% | 7.96% (active) | 40.8% | 116% | 22.2% | 22.6% | 54.4% | 35.5%
